IDE exosite FP = exo-site inhibitors of human IDE, primary screen, biochemical, fluorescence anisotropy, probe displacement. Insulin-degrading enzyme (Homo sapiens), P14735. purified IDE, FL-6b probe fluorescence polarization; active compounds read low. z-score at 20 µM. actives 6.3% (n = 17,000). AID 1259349, 2017;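 active = z-score of -3 or lower, meaning strong loss of probe binding signal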;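 also: His-tagged human IDE residues 42-1019 made in E. coli with 30 nM FL-6b probe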
The depositor's hits bear a star. The entries come from a sample that favours hits as a whole.

SMILES | IDE exosite FP
N#Cc1cccc(-c2ccc([C@@H]3[C@@H](CO)N4CCCCN(C(=O)Cc5ccccc5)C[C@@H]34)cc2)c1 | 3.1
O=C(Cc1ccccc1)N1CCCCN2[C@H](CO)[C@@H](c3ccc(C#Cc4ccccc4)cc3)[C@H]2C1 | 0.71
COc1cccc(-c2ccc([C@@H]3[C@H](CO)N4CCCCN(C(=O)Cc5ccncc5)C[C@@H]34)cc2)c1 | -3.9*
O=C(Cc1ccncc1)N1CCCCN2[C@@H](CO)[C@@H](c3ccc(C#Cc4ccccc4F)cc3)[C@@H]2C1 | -5.4*
O=C(Cc1ccccn1)N1CCCCN2[C@H](CO)[C@@H](c3ccc(-c4ccc(F)cc4)cc3)[C@H]2C1 | 4.4
N#Cc1ccc(-c2ccc([C@@H]3[C@H]4CN(C(=O)Cc5ccccc5)CCCCN4[C@H]3CO)cc2)cc1 | 0.54
OC[C@@H]1[C@@H]2c3ccccc3NC[C@@H]2N1Cc1cccnc1 | 1.1
O=C(Cc1ccccc1)N1CCCCN2[C@@H](CO)[C@@H](c3ccc(-c4ccccc4)cc3)[C@@H]2C1 | 2.4
COc1ccc(C#Cc2ccc([C@H]3[C@H](CO)N4CCCCN(C(=O)Cc5ccncc5)C[C@@H]34)cc2)cc1 | -1.4
O=C(Cc1ccncc1)N1CCCCN2[C@H](CO)[C@@H](c3ccc(C#Cc4ccccc4F)cc3)[C@H]2C1 | -2.5
O=C(Cc1ccccc1)N1CCCCN2[C@H](CO)[C@H](c3ccc(C#Cc4ccccc4)cc3)[C@@H]2C1 | -1.9

High-throughput results as filed in PubChem BioAssay.
